{
  "source": "PubChem BioAssay AID1347120",
  "about": "(National Center for Advancing Translational Sciences (NCATS), 2019)",
  "note": "Hit rate of the full screen: of about 390,000 compounds, about 930 (0.24%) were called active. Roughly 5% stayed inconclusive and do not appear here. Calls come from the whole dose curve; as a rule, active = well fitted activation curve with a large enough effect; inconclusive = small, poorly fitted or top-dose-only effect; inactive = no such curve, though single readings can be large or run the other way. The entries come from a sample that favours actives as a whole. Potency is the fitted concentration of half-maximal effect.",
  "data": [
    {"experiment": "qHTS for Suppressors of FUS Proteinopathy: Primary screen using FUS-linked yeast assay; note: nearly all actives have a fitted effect of over 55% in size;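 for growth rescue (activation): plate controls were DMSO vehicle for no effect and reference control for full effect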", "conditions": "S. cerevisiae FUS-expressing, OD600, 24 h; Potency: growth rescue; series mostly up to 76.6 µM; growth rescue (activation): at the top concentration", "source_text": "Several widespread neurodegenerative diseases, including Alzheimer disease, Huntington disease, Frontotemporal Lobar Degeneration (FTLD) and Amyotrophic Lateral Sclerosis (ALS), share a common pathological feature, namely accumulation of specific protein aggregates in diseased tissue. These diseases which is associated with protein misfolding (proteinopathies) have become increasingly problematic as the population ages and life expectancies are extended. Most proteinopathies are currently incurable, a situation confounded by the fact that the basis of neurodegeneration is generally poorly understood. There exists urgent and significant need to find therapeutics that can inhibit the toxicity associated with protein aggregation. A novel approach to understand the underlying mechanisms of neurodegenerative diseases has recently emerged in which the disease conditions are modeled in the yeast (Saccharomyces cerevisiae), a tractable eukaryotic organism with conserved protein quality control mechanisms. Yeast offers quick and reliable genetic manipulations and can be easily tailored to high-throughput screening (HTS).\nFor this project, a yeast model of the FUS proteinopathies (a spectrum of neurodegenerative diseases that include ALS and a subtype of FTLD) was generated and employed. The cytoplasmic accumulation of the DNA/RNA-binding protein FUS (also known as TLS) is causative to both familial and sporadic forms of ALS and FTLD. This yeast model recapitulates neuronal pathology by showing severe cytotoxicity associated with cytoplasmic accumulation of FUS aggregates and a specific interaction between FUS and TDP-43, another ALS-associated protein. […] Specifically, the cellular accumulation of misfolded FUS that disrupts RNA homeostasis in both yeast and higher eukaryotes. This model was validated to be suitable for quantitative HTS (qHTS) use for finding genetic or chemical factors that restore growth. […] Identified compounds that inhibits FUS-yeast toxicity is flagged, re-acquired, and validated for further investigation and optimization.\nNIH Chemical Genomics Center [NCGC]\nNIH Molecular Libraries Probe Production Centers Network [MLPCN]\nAssay Submitter (PI): Frank Shewmaker PhD, Uniformed Services University of the Health Sciences\nCompound CP55940 was used as the positive control. Column 1 was treated with CP55940 titration from 92uM (final concentration, 1:2 dilution), while Column 2 was treated with top dose 92uM. Columns 3 and 4 were treated with DMSO only as negative control to assess background and noise signal.\nFour hundred fifty microliter of cultured yeast (in 20mL rich medium) provided by Dr. Shewmaker lab was incubated at 30C at 99% humidity for 3hr. The culture was then spun down at 4000rpm for 5min and the cell pellet was resuspended in 2mL of Sdmin Media + ALU(330) + 2.5% Raffinose. One hundred microliter of the suspension was added to 900uL of water and OD of the solution was obtained. Twenty mL of responding medium (provided by Shewmaker lab) + 2.5% raffinose was added to ensure cell density of 0.1; the solution was incubated overnight. Working cell solution (FUS-yeast in Sdmi + Sdmi + 1X ALU + 2% galactose media) was prepared (final OD at 0.005) and 3uL was dispensed in a 1536-well Aurora high based clear bottom assay plates. Controls and library compounds (at various final concentrations from 40uM to 0.32uM) were added using a 1536-well pin array using the Kalypsys pin-tool. The plates were then incubated for 24hrs in a cell-culture incubator (30C; 99% humidity). Absorbance at 600nm was then read using the PerkinElmer ViewLux plate reader.", "values": [
      {"compound": "CCN(CC)S(=O)(=O)c1ccc2c(c1)N(CC(=O)NCC(C)c1ccccc1)C(=O)CO2", "note": "(stereo not given)", "growth rescue (activation)": "14.3% (inactive)"},
      {"compound": "Cc1ccc(NC(=O)C2CCN(S(=O)(=O)c3cc(-c4noc(C)n4)ccc3C)CC2)c(C)c1", "growth rescue (activation)": "13.4% (inactive)"},
      {"compound": "CN1CCN(C2(CNC(=O)COc3ccc(C(C)(C)C)cc3)CCCCC2)CC1", "growth rescue (activation)": "20.4% (inactive)"},
      {"compound": "Cc1onc(-c2ccc(F)cc2F)c1C(=O)Nc1cccc(C(F)(F)F)c1", "growth rescue (activation)": "8.05% (inactive)"},
      {"compound": "CC(C)(C)OC(=O)C[C@@H]1C/C=C\\C[C@@H](CC(=O)N[C@H](CO)Cc2ccccc2)C(=O)NC[C@@H](c2ccccc2)OC1=O", "growth rescue (activation)": "25.1% (inactive)"},
      {"compound": "CCOC(=O)C1=C(c2ccccc2)Nc2ncnn2C1c1ccc(Cl)cc1", "note": "(stereo not given)", "growth rescue (activation)": "-5.79% (inactive)"},
      {"compound": "COc1ccc(OC)c(-c2csc(-c3c(N)c(C(=O)c4ccccc4)n4ccccc34)n2)c1", "growth rescue (activation)": "14.2% (inactive)"},
      {"compound": "CCOC(=O)c1c(NC(=O)c2ccc(S(=O)(=O)N(CC)CC)cc2)sc2c1CCCCC2", "growth rescue (activation)": "-13.5% (inactive)"},
      {"compound": "O=C(Nc1cc(C(F)(F)F)ccc1Cl)c1cc2nc(-c3ccc4c(c3)OCO4)cc(C(F)(F)F)n2n1", "growth rescue (activation)": "10.3% (inactive)"},
      {"compound": "Cc1cccc(NC(=O)C2CCCN2S(=O)(=O)c2cccc3nsnc23)c1C", "note": "(stereo not given)", "growth rescue (activation)": "18.3% (inactive)"},
      {"compound": "CC(=O)c1sc(N2C(=O)c3oc4ccccc4c(=O)c3C2c2ccc(C)cc2)nc1C", "note": "(stereo not given)", "growth rescue (activation)": "3.74% (inactive)"},
      {"compound": "CCOc1ccc(C2CC(=O)c3c([nH]c(C(=O)OCc4ccccc4)c3C)C2)cc1", "note": "(stereo not given)", "growth rescue (activation)": "1.74% (inactive)"},
      {"compound": "NS(=O)(=O)c1ccc(CCNC(=O)CCCCCn2c(=O)[nH]c3ccccc3c2=O)cc1", "growth rescue (activation)": "8.38% (inactive)"},
      {"compound": "CCc1ccccc1NC(=O)CSc1nnc(-c2ccccc2)c(-c2ccccc2)n1", "growth rescue (activation)": "31.2% (inactive)"},
      {"compound": "COc1ccccc1C1/C(=C(/O)c2ccc(OC(C)C)cc2)C(=O)C(=O)N1c1cc(C)on1", "note": "(stereo not given)", "Potency": "20 µM (active)"},
      {"compound": "CCOC(=O)N1CCN(C(=O)C[C@H]2C[C@@]3(C(=O)OC)C(=C[C@H](C(C)(C)C)O[C@@H]3C)N(Cc3ccc(Cl)cc3Cl)C2=O)CC1", "Potency": "6.31 µM (active)"},
      {"compound": "CSc1ncc(Cl)c(C(=O)Nc2ccc(S(=O)(=O)N3CCCC(C)C3)cc2)n1", "note": "(stereo not given)", "growth rescue (activation)": "2.88% (inactive)"},
      {"compound": "COc1ccccc1CNC(=O)Cn1nc(C)c2nn(-c3ccc(Cl)cc3)c(C)c2c1=O", "growth rescue (activation)": "43.3% (inactive)"},
      {"compound": "CCc1ccc(S(=O)(=O)c2nnn3c2nc(NCc2ccccc2OC)c2cc(Cl)ccc23)cc1", "growth rescue (activation)": "-7.06% (inactive)"},
      {"compound": "COc1cccc(CNC(=O)c2ccc3c(c2)sc2nc(-c4cccc(OC)c4)cn23)c1", "growth rescue (activation)": "11.4% (inactive)"},
      {"compound": "CCC(C(=O)Nc1cccc(-c2nc3cccnc3s2)c1C)c1ccccc1", "note": "(stereo not given)", "growth rescue (activation)": "-6.93% (inactive)"},
      {"compound": "Cc1ccc(Cl)cc1-n1ncc2c(N3CCC(C(N)=O)CC3)ncnc21", "growth rescue (activation)": "-6.61% (inactive)"},
      {"compound": "CC(C)(C)OC(=O)C[C@@H]1C/C=C\\C[C@@H](CC(=O)N[C@H](CO)Cc2ccccc2)C(=O)NCCOC1=O", "growth rescue (activation)": "13.5% (inactive)"},
      {"compound": "CCN1C(=O)[C@H]2[C@@H](c3ccc(-c4ccc(F)cc4)cc3)N[C@@](Cc3ccccc3)(C(=O)OC)[C@H]2C1=O", "Potency": "11.2 µM (active)"},
      {"compound": "CC(C)c1ccc(S(=O)(=O)Nc2ccc(O)c(Sc3nc4ccccc4s3)c2)cc1", "growth rescue (activation)": "30.6% (inactive)"},
      {"compound": "COC(=O)[C@]12C[C@H](CC(=O)N3CCOCC3)C(=O)N(Cc3ccc(Cl)cc3Cl)C1=C[C@H](COCc1ccccc1)O[C@@H]2C", "growth rescue (activation)": "10.6% (inactive)"},
      {"compound": "CCCCCN(C(=O)CCC(=O)OCC(=O)NC1CCC(C)CC1)c1c(N)n(CCCC)c(=O)[nH]c1=O", "note": "(stereo not given)", "Potency": "31.6 µM (active)"},
      {"compound": "COc1ccc(NC(=O)NC(C)c2c(-n3cccc3)sc(C)c2C)cc1OC", "note": "(stereo not given)", "growth rescue (activation)": "42.7% (inactive)"},
      {"compound": "Cc1ccc(NC(=O)CSc2nc3c([nH]c4ccccc43)c(=O)n2-c2ccccc2)c(C)c1", "growth rescue (activation)": "13.6% (inactive)"},
      {"compound": "CCc1ccc(CN(Cc2ccco2)C(=O)COc2ccc(Cl)c(C)c2)cc1", "growth rescue (activation)": "30.5% (inactive)"},
      {"compound": "COC(=O)c1ccccc1NC(=O)c1ccc2c(=O)n3c(nc2c1)CCCCC3", "growth rescue (activation)": "16.4% (inactive)"},
      {"compound": "CN(c1ccccc1)S(=O)(=O)c1ccc(NC(=O)COc2ccccc2)cc1", "growth rescue (activation)": "17.1% (inactive)"},
      {"compound": "CCOc1ccccc1N(CC)C(=O)Nc1cn(C)c(=O)c2ccccc12", "growth rescue (activation)": "13.2% (inactive)"},
      {"compound": "CN(C)S(=O)(=O)c1cccc(NC(=O)COC(=O)C2(c3ccccc3F)CCCC2)c1", "growth rescue (activation)": "19.5% (inactive)"},
      {"compound": "Cc1cccc(NC(=O)N(Cc2cc3cc(C)cc(C)c3[nH]c2=O)CC2COCCO2)c1", "note": "(stereo not given)", "Potency": "35.5 µM (active)"},
      {"compound": "CCOC(=O)C1=C(C)NC2=C(C(=O)CC(C)(C)C2)C1c1ccsc1", "note": "(stereo not given)", "growth rescue (activation)": "13.7% (inactive)"},
      {"compound": "CCOC(=O)c1c(NC(C)=O)c2c3c(sc2n1Cc1c(C)cc(C)cc1C)CCCC3", "growth rescue (activation)": "32.1% (inactive)"},
      {"compound": "COC(=O)[C@@]12CCCCC=C1N(CCc1ccc(Cl)cc1)C(=O)[C@H]2CC(=O)NCc1ccc(OC)c(OC)c1", "growth rescue (activation)": "39.4% (inactive)"},
      {"compound": "Cc1cccc(CSc2nc3ccncc3n2CC(=O)N(C)C2CCCCC2)c1", "growth rescue (activation)": "11.2% (inactive)"},
      {"compound": "CCc1cc2c(cc3c(=O)n(CC(=O)NCCc4ccc(OC)c(OC)c4)ncn32)s1", "growth rescue (activation)": "0.833% (inactive)"},
      {"compound": "CCCn1c(C)cc(/C=C(\\C#N)C(=O)OCC(=O)N(C)c2c(N)n(Cc3ccccc3)c(=O)[nH]c2=O)c1C", "Potency": "25.1 µM (active)"},
      {"compound": "CCN(c1ncnc2c1cnn2-c1ccc(C)cc1)C1CCCCC1", "growth rescue (activation)": "-6.13% (inactive)"},
      {"compound": "COc1ccc(-c2cn3c(n2)sc2cc(C(=O)Nc4ccccc4F)ccc23)cc1", "growth rescue (activation)": "19.4% (inactive)"},
      {"compound": "COc1cc(NC(=O)C2=CC(c3ccc(C)cc3)=NS(=O)(=O)N2C)cc(OC)c1OC", "growth rescue (activation)": "-8.13% (inactive)"},
      {"compound": "COc1ccc(N2CCN(c3cc(C)nc4nncn34)CC2)cc1", "growth rescue (activation)": "-24.9% (inactive)"}
    ]}
  ]
}
